From PubChem BioAssay
For part of these data: Measured potencies and affinities stand elsewhere. Active and inactive are the calls of the source. Unless noted, how the calls were made is not given here.

Columns and labels:
[1] = antimalarial activity against Dd2 strain (AID 2302;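 active means growth inhibition above 50% at the single 2 µM test dose, taken to imply half-maximal potency below 2 µM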;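 further: 0% = DMSO untreated growth and 100% = chloroquine plus artemisinin killed control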); settings: P. falciparum Dd2 in RBCs, LDH growth readout, 72 h; at 2 µM; hits give high values
[2] = HepG2 cytotoxicity, primary screen, cytotoxicity control for P. falciparum antimalarial project, cell-based, ATP luminescence (AID 2303;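 active means inhibition above 50%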;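 further: 0% = DMSO wells and 100% = digitonin-killed cells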); settings: HepG2 viability, 24-48 h, at 10 µM, hits give high values
[3] = molecular target: L-lactate dehydrogenase (Plasmodium falciparum (isolate CDC / Honduras)) (UniProt Q27743); assay: PfLDH activity inhibition – cell lysate, 3D7 strain, counter-screen for P. falciparum growth inhibition project (AID 2304);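 further: 0% = vehicle and 100% = reference inhibitor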; settings: P. falciparum 3D7 crude extract, LDH APAD/NBT absorbance; at 2 µM; hits give high values
L-lactate dehydrogenase (Plasmodium falciparum (isolate CDC / Honduras)), sequence (Q27743 whole entry, looked up): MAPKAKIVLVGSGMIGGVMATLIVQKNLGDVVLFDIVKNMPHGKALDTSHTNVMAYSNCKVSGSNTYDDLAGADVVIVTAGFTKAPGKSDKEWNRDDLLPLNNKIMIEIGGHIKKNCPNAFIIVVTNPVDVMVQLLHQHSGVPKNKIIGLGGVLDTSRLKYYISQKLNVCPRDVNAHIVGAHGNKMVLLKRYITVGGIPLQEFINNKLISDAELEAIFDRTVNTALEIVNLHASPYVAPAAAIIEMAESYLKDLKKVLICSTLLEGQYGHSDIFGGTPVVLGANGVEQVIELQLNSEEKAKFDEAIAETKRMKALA

[4] = inhibition of 3D7 malaria parasite growth – strain 3D7 (AID 2306);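 further: 0% = DMSO wells and 100% = chloroquine plus artemisinin control wells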; settings: P. falciparum 3D7 erythrocytic growth, LDH absorbance, 72 h; at 2 µM; hits give high values
[5] = molecular target: Calcium-dependent protein kinase 1 (Plasmodium falciparum (isolate 3D7)) (UniProt P62344); assay: PfCDPK1 kinase inhibitors, biochemical, TCAMS library (AID 1159585; cut-off not given, nearly all actives have IC50 up to about 0.98 µM;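 further: inhibitors leave more ATP so luminescence rises with inhibition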); settings: recombinant PfCDPK1, Kinase-Glo ATP depletion luminescence
Calcium-dependent protein kinase 1 (Plasmodium falciparum (isolate 3D7)), sequence (P62344 whole entry, looked up): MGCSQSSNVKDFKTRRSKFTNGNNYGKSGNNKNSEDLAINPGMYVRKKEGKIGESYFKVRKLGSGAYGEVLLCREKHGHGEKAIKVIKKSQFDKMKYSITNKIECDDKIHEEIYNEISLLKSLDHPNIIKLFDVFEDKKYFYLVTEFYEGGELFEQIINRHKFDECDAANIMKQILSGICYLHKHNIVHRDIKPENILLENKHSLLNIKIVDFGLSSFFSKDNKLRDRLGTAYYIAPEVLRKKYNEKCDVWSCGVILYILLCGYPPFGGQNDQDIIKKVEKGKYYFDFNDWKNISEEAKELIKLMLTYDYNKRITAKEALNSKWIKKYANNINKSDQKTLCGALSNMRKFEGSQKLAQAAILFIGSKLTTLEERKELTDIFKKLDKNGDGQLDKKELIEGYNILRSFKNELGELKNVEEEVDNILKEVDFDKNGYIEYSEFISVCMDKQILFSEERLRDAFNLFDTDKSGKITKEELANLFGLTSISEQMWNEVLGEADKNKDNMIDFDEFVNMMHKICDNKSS

[6] = molecular target: Plasmodium falciparum protein kinase 6 (PK6, PF3D7_1337100) (UniProt Q8IDW1); assay: PfPK6 kinase inhibitors, biochemical, TCAMS library (AID 1159586); settings: recombinant PfPK6, Kinase-Glo ATP depletion luminescence
Plasmodium falciparum protein kinase 6 (PK6, PF3D7_1337100), sequence (Q8IDW1 1-305): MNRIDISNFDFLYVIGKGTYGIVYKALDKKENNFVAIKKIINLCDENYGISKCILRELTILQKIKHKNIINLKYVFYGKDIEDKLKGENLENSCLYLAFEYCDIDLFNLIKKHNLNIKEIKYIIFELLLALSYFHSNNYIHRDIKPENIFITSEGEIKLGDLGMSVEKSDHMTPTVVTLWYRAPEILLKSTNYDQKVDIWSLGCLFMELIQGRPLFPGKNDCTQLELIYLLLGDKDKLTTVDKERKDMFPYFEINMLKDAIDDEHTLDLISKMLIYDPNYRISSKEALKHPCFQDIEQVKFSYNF

[7] = molecular target: Protein kinase 7 (PK7), Plasmodium falciparum 3D7 (PF3D7_0213400) (UniProt Q7YTF7); assay: inhibition of Plasmodium PK7 catalytic activity – biochemical, TCAMS antimalarial set, Kinase-Glo luminescence (AID 1159587); settings: recombinant PfPK7, Kinase-Glo ATP depletion luminescence
Protein kinase 7 (PK7), Plasmodium falciparum 3D7 (PF3D7_0213400), sequence (Q7YTF7 1-343): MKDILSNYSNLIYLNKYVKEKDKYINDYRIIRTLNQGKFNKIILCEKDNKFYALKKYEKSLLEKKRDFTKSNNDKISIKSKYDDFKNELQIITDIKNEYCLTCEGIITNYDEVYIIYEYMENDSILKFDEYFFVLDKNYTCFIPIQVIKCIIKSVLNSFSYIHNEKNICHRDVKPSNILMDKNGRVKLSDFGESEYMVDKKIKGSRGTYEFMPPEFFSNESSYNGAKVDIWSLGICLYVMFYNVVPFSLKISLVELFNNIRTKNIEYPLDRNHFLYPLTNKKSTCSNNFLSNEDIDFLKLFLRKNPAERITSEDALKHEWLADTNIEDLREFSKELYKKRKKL

[8] = molecular target: Calcium-dependent protein kinase 4 (Plasmodium falciparum (isolate 3D7)) (UniProt Q8IBS5); assay: PfCDPK4 kinase inhibitors, biochemical, TCAMS library (AID 1159588; cut-off not given, nearly all actives have IC50 up to about 0.91 µM); settings: recombinant PfCDPK4, Kinase-Glo ATP depletion luminescence
Calcium-dependent protein kinase 4 (Plasmodium falciparum (isolate 3D7)), sequence (Q8IBS5 whole entry, looked up): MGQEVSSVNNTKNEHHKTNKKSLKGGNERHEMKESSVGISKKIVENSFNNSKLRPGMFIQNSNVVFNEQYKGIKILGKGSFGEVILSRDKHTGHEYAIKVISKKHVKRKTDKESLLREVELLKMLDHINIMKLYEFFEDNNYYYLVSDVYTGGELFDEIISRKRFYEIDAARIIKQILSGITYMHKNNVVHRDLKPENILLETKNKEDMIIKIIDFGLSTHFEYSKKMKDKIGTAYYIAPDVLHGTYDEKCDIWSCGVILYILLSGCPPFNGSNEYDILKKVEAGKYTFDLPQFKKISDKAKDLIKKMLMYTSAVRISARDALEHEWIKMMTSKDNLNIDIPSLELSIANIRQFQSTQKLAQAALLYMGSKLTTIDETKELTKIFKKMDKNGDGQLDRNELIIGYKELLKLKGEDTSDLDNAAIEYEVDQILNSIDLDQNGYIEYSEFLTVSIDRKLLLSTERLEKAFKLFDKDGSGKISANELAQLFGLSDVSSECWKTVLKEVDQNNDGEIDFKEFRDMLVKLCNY

CC(C)(C)c1cc(C(=O)N2CCN(c3ncnc4ccsc34)CC2)n(Cc2ccccc2)n1
active: growth inhibition [1] 83% | growth inhibition [4] 95%
inactive: inhibition [2] 2% | inhibition [3] -8% | outcome [5] | outcome [6] | outcome [7] | outcome [8]

CN(C)CC1c2[nH]c3ccccc3c2CCN1C(=O)Nc1ccc(Cl)c(Cl)c1 (stereo not drawn)
inactive: growth inhibition [1] 32% | inhibition [3] -6% | outcome [5] | outcome [6] | outcome [7] | outcome [8]
active: inhibition [2] 99% | growth inhibition [4] 90%

O=C1O[C@H](c2ccccc2)[C@H](c2ccccc2)N(C(=O)OCc2ccccc2)[C@H]1Cc1ccccc1C1CCCC1
active: inhibition [2] 56% | growth inhibition [4] 97%
inactive: growth inhibition [1] -3% | inhibition [3] 1% | outcome [5] | outcome [6] | outcome [7] | outcome [8]

COc1ccc(CCN2CC[C@H](Nc3nc(-c4ccc(F)c(F)c4)nc4ccccc34)C2)cc1S(N)(=O)=O
active: growth inhibition [1] 64% | growth inhibition [4] 99%
inactive: inhibition [2] 18% | inhibition [3] -8% | outcome [5] | outcome [6] | outcome [7] | outcome [8]

Cc1[nH]c(C)c(-c2ccc(CCc3cccc(C(F)(F)F)c3)nc2)c(=O)c1Cl
inactive: inhibition [2] 28% | inhibition [3] -2% | outcome [5] | outcome [6] | outcome [7] | outcome [8]
active: growth inhibition [1] 97% | growth inhibition [4] 99%

CCNc1cc(C(=O)N[C@@H](Cc2ccccc2)[C@H](O)CNC2(CCC(C)C)CC2)cc(N2CCCCS2(=O)=O)c1
inactive: inhibition [2] 6% | inhibition [3] 2% | outcome [5] | outcome [6] | outcome [7] | outcome [8]
active: growth inhibition [1] 52% | growth inhibition [4] 90%

O=C(Nc1cccc(CN2CCCN(Cc3ccc(O)cc3)CC2)c1)c1cc2ccccc2o1
inactive: inhibition [2] 10% | inhibition [3] 0% | outcome [5] | outcome [6] | outcome [7] | outcome [8]
active: growth inhibition [1] 62% | growth inhibition [4] 95%

CCOC(=O)Cn1ccc2c(NCc3ccccc3)nc(C)nc21
inactive: growth inhibition [1] 0% | inhibition [3] -1% | outcome [5] | outcome [6] | outcome [7] | outcome [8]
active: inhibition [2] 64% | growth inhibition [4] 96%

COCCNC(=O)c1ccc(OC2CCN(CC(C)=Cc3ccccc3)CC2)c(Cl)c1
active: growth inhibition [1] 95% | growth inhibition [4] 94%
inactive: inhibition [2] 18% | inhibition [3] 2% | outcome [5] | outcome [6] | outcome [7] | outcome [8]

O=C(Nc1ccc(Cl)cc1)c1ccc(S(=O)(=O)NCC2CCN(CC3CCCCC3)CC2)cc1
inactive: growth inhibition [1] 8% | inhibition [2] 40% | inhibition [3] -2% | outcome [5] | outcome [6] | outcome [7] | outcome [8]
active: growth inhibition [4] 93%

Oc1cc(Nc2ccnc3cc(I)ccc23)ccc1F
inactive: inhibition [2] -6% | inhibition [3] 0% | outcome [5] | outcome [6] | outcome [7] | outcome [8]
active: growth inhibition [1] 99% | growth inhibition [4] 99%

Cc1ccc(S(=O)(=O)NC2CCN(CCNC(=O)Nc3cc(C)nc4ccccc34)C2)cc1 (stereo not drawn)
inactive: growth inhibition [1] 42% | inhibition [2] -2% | inhibition [3] -3% | outcome [5] | outcome [6] | outcome [7] | outcome [8]
active: growth inhibition [4] 97%

FC(F)(F)COc1ccc2ccccc2c1CCNCCCCNCCc1c(OCC(F)(F)F)ccc2ccccc12
active: growth inhibition [1] 53% | inhibition [2] 99% | growth inhibition [4] 100%
inactive: inhibition [3] 0% | outcome [5] | outcome [6] | outcome [7] | outcome [8]

NC(N)=Nc1ccc(OCCCCCOc2ccc(N=C(N)N)c(Cl)c2)cc1Cl
inactive: inhibition [2] 18% | inhibition [3] 6% | outcome [5] | outcome [6] | outcome [7] | outcome [8]
active: growth inhibition [1] 92% | growth inhibition [4] 92%

CN1CCN(c2ccnc3ccc(NC(=O)Nc4ccc5c(c4)CCC5=O)cc23)CC1
active: growth inhibition [1] 67% | growth inhibition [4] 100%
inactive: inhibition [2] 8% | inhibition [3] 0% | outcome [5] | outcome [6] | outcome [7] | outcome [8]

c1cn(CCCNc2ncc(-c3ccsc3)c(-c3nccs3)n2)cn1
inactive: inhibition [2] -11% | inhibition [3] -4% | outcome [5] | outcome [6] | outcome [7] | outcome [8]
active: growth inhibition [1] 51% | growth inhibition [4] 94%

CC(=O)Nc1ccccc1OCc1cc2cc(C(=O)N3CCC(N4C(=O)OCc5ccccc54)CC3)ccc2o1
inactive: inhibition [2] 34% | inhibition [3] -2% | outcome [5] | outcome [6] | outcome [7] | outcome [8]
active: growth inhibition [1] 98% | growth inhibition [4] 99%

COc1ccc([N+](=O)[O-])cc1N(Cc1ccccc1-c1ccccc1)S(=O)(=O)c1ccc(C(F)(F)F)cc1[N+](=O)[O-]
inactive: inhibition [2] 2% | inhibition [3] -6% | outcome [5] | outcome [6] | outcome [7] | outcome [8]
active: growth inhibition [1] 92% | growth inhibition [4] 88%

CS(=O)(=O)Nc1cccc(-c2cnc3[nH]cc(-c4cc(N)cc(C(=O)O)c4)c3c2)c1
inactive: inhibition [2] 40% | inhibition [3] 0% | outcome [5] | outcome [6] | outcome [7] | outcome [8]
active: growth inhibition [1] 96% | growth inhibition [4] 96%

CC(C)c1sc(N2CCN(C)CC2)nc1C(=O)Nc1cccc2c1CCCC2
inactive: inhibition [2] 3% | inhibition [3] -1% | outcome [5] | outcome [6] | outcome [7] | outcome [8]
active: growth inhibition [1] 50% | growth inhibition [4] 98%

OCC1CCN(Cc2ccc(-c3ccc(-c4nc5ccc(F)cc5[nH]4)cc3)cc2)CC1
active: growth inhibition [1] 95% | growth inhibition [4] 100%
inactive: inhibition [2] 17% | inhibition [3] -1% | outcome [5] | outcome [6] | outcome [7] | outcome [8]
